RORgamma inh – ROR gamma (mouse) transcription inhibition; Potency, µM (highest dose often 53.6 µM), inactives show at the highest dose activity change, negative = inhibition, most hits filed as inhibitors; Drosophila S2 Gal4-RORgamma UAS-luciferase reporter, 20 h; 5.4% of 310,000 active; also: nearly all actives have a fitted effect of over 60% in size
Target sequence (P51450 whole entry, looked up, the tested form may be a part): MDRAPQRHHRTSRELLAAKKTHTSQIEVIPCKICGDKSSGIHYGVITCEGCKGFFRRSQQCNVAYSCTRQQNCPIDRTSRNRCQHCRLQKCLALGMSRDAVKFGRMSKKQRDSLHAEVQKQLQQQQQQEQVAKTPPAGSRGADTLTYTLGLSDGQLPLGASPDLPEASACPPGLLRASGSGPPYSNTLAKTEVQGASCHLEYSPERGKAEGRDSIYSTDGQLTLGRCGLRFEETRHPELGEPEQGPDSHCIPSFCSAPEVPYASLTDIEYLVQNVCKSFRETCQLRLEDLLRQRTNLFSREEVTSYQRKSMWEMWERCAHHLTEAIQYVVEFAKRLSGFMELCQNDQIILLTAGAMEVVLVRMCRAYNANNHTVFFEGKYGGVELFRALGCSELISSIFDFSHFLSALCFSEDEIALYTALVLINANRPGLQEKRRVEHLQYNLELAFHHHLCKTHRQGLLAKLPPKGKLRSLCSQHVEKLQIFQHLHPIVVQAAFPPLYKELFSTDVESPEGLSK
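Read-out: Photinus luciferase luminescence; inhibitors lower reporter signal. Insect Schneider cells with Gal4-ROR gamma fusion under metallothionein promoter, UAS reporter; 700 uM final copper sulfate induction, 20 hr, ambient temperature.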
B2AR arrestin – agonists driving beta-arrestin recruitment to human beta2-adrenergic receptor | AID 492947 | Potency, µM (highest dose often 46.1 µM), for inactives: at the highest dose activation, hits mostly activators | beta-arrestin recruitment to beta2AR, cell-based reporter | P07550 | 0.02% of 330,000 active;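 also: 0% = DMSO controls and full agonism = EC100 isoproterenol or metaproterenol; nearly all actives have a fitted effect of over 65% in size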
Gal4-VP16 FLuc – Gal4-VP16 reporter inhibition counter-screen. 3.5% of 310,000 active. Drosophila S2 Gal4-VP16 UAS-luciferase, luminescence, 20 h. Potency, µM (top dose mostly 53.6 µM), without a hit: at the top dose activity, negative = inhibition, actives largely listed as inhibitors;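 also: Gal4-VP16 expression switched on by copper sulfate through the metallothionein promoter; nearly all actives have a fitted effect of over 50% in size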
NPSR antag – neuropeptide S receptor (human) antagonism, cAMP. Potency, µM (highest dose often 38.3 µM), inactives show at the top dose activity change, negative = inhibition, hits mostly inhibitors. Q6W5P4. CHO-NPSR cells, cAMP TR-FRET, antagonist mode. 1% of 220,000 active; also: nearly all actives have a fitted effect of over 50% in size
* marks the source's active call; other numbers are inactive results; ? = inconclusive; · = not tested or not shown; [ ] = another dose, or the depositor's remark. In the library only some 5.7% were active in any assay of this set; here they are far more common. Calls follow the shape of the dose curve; as a rule, active = well fitted curve in the direction sought with a large enough effect; inconclusive = small, poorly fitted or top-dose-only effect, or another doubt; inactive = no such curve, though single readings can be large; an effect the other way counts as inactive or inconclusive. Unless noted, % is scaled to controls: 0 for no effect and ±100 for the full control effect; potency is read from the fitted curve at half-maximal effect.

SMILES	RORgamma inh	B2AR arrestin	Gal4-VP16 FLuc	NPSR antag
COc1ccc(N2CC(C(=O)N/N=C/c3cc([N+](=O)[O-])ccc3O)CC2=O)cc1 (stereo not given)	5.62µM*	0.2%	17.8µM*	-10.8%
Cn1c(CSc2nc3ccccc3s2)n[nH]c1=S	?	0.0%	-5.8%[0.365 µM]	-9.2%[46.1 µM]
O=C(OCc1ccccc1)[C@@H]1COC(c2ccc(Br)cc2)=N1	6.3%	·	-18.8%	·
c1ccc2[nH]c(CSc3nnc(-c4ccncc4)o3)nc2c1	?	0.6%	0.1%	-5.7%[46.1 µM]
CCn1c(-c2cc(-c3cc(OC)ccc3OC)nc3ccccc23)n[nH]c1=S	8.91µM*	0.2%	-16.7%	-20.9%[46.1 µM]
COC(=O)c1ccccc1NC(=O)c1cccc(COc2ccccc2Cl)c1	44.6%	0.3%	-0.4%	-17.2%[46.1 µM]
COc1ccc(-c2cc(C(=O)Nc3ccc(C)c(C)c3)no2)cc1	22.1%	0.5%	-8.7%	·
CC[C@@]1(O)C(=O)OCc2c1cc1n(c2=O)Cc2cc3c([N+](=O)[O-])cccc3nc2-1	?	·	0.631µM*	·
Cc1ccc(NC(=O)CS(=O)CC(=O)NC23CC4CC(CC(C4)C2)C3)cc1 (stereo not given)	-5.7%	-0.2%	-8.5%	·
C/C(=N/NC(=O)CNC(=O)CCc1ccccc1)c1ccc(Cl)cc1	32.0%	-0.5%	-11.8%	21.5%
O=C(O)CCCn1cc(NC(=O)COc2cc(F)ccc2[N+](=O)[O-])cn1	-42.5%	0.0%	0.501µM*	17.3%
COCCn1c(SC(C)C(=O)Nc2ccc(Cl)cn2)nnc1-c1ccncc1 (stereo not given)	0.8%	0.1%	-2.6%	3.0%
CCOC(=O)c1cnc2ccc(OCC)cc2c1N(C)Cc1ccccc1	14.1µM*	4.1%	?	-42.6%
Cc1[nH]c2ccccc2c1/C=N/Nc1ccccc1[N+](=O)[O-]	?	0.2%	-7.2%	10µM*
COc1ccc(NC(=O)CCSCCc2ccccn2)cc1OC	11.6%	-0.1%	-1.8%	1.0%
Cc1nc2n(n1)C(O)c1cc([N+](=O)[O-])ccc1S2 (stereo not given)	12.5%	-0.8%	4.4%	6.2%
O=C(Nc1nc2cc3c(cc2s1)OCO3)C1=COCCO1	4.47µM*	-1.3%	3.98µM*	3.0%
COc1ccc(NC(=O)COC(=O)CCNC(=O)c2ccco2)cc1Cl	·	0.4%	·	·
Cc1ccc(C(=O)NC(=S)NNC(=O)COc2ccccc2C)cc1	3.98µM*	-0.3%	?	8.2%
CC(C)[C@@H](NC(=O)C1CCC(CNC(=O)[C@H](Cc2ccccc2)NC(=O)OC(C)(C)C)CC1)C(=O)O (stereo not given in full)	4.7%	-0.2%	1.0%	·
CCc1ccc(NC(=S)NC(=O)CC(C)C)cc1	1.12µM*	0.2%	1µM*	-37.8%
Cn1c(CNC(=O)CCNC(=O)c2cccc(Cl)c2)cc(=O)n(C)c1=O	-15.5%	0.4%	4.2%	·
Cc1ccc(NC(=O)CN(C)S(=O)(=O)c2cccs2)cc1F	?	-0.6%	-20.0%	-1.4%[46.1 µM]
CCCN1CNC(=S)N(c2ccccc2OCC)C1	10µM*	-0.1%	?	-2.1%[46.1 µM]
S=C(NCCSCc1c(Cl)cccc1Cl)Nc1ccccc1	2µM*	-0.9%	5.01µM*	-17.2%[46.1 µM]
SMILES	RORgamma inh	B2AR arrestin	Gal4-VP16 FLuc	NPSR antag
CCOCCCn1c(=S)[nH]c2cc3c(cc2c1=O)OCO3	2.51µM*	-0.3%	2.51µM*	-3.4%[46.1 µM]
CCc1ccc(C(C)NC(=S)NC2CCCCC2)cc1 (stereo not given)	2.24µM*	-0.5%	3.16µM*	·
O=C(NCc1ccccn1)c1ccc(NS(=O)(=O)c2cccc([N+](=O)[O-])c2)cc1	·	-0.2%	·	·
O=C1O/C(=C/c2ccccc2)c2ccccc21	23.4%	4.5%	-14.7%	29.7%
CC(C)c1ccc(NC2CCCN(C(=O)CSc3nncn3C)C2)cc1 (stereo not given)	-2.9%	-0.1%	6.4%	·
COc1ccc(OC)c(-c2nnc3n2N=C(c2c(OC)cccc2OC)CS3)c1	-1.8%	·	4.3%	·
c1ccc2c(c1)CCN(c1ncnc3c1[nH]c1ccccc13)C2	12.6µM*	0.2%	6.31µM*	?
CC(=O)Nc1ccc(NC(=S)NC(=O)c2cc3ccccc3o2)cc1	-0.5%	-0.7%	25.3%	4.0%
Cc1cccc(N2CC(O)(c3cccs3)[N+]3=C2CCCC3)c1C (stereo not given)	8.5%	0.5%	35.5µM*	10.1%
C=CCn1c(-c2cccc3ccccc23)n[nH]c1=S	3.55µM*	10.0%	10µM*	-8.5%[46.1 µM]
N[C@@H](Cn1ccc(=O)n(Cc2ccccc2C(=O)O)c1=O)C(=O)O	11.3%	·	-4.3%	·
CCOc1ccc(C(=O)NCc2ccc3c(c2)OCO3)cc1OCC	-22.6%[1.91 µM]	-1.1%	-7.0%	·
COc1ccc(OC)c(C2=Nn3c(nnc3-c3ccccc3C)SC2)c1	-3.8%	·	-6.8%	·
COc1ccccc1/C=C/C(=O)NCC(=O)N/N=C/c1ccc(C)o1	-13.4%	-0.6%	-0.5%	·
C=CCn1c(-c2ccccc2OC)n[nH]c1=S	11.2µM*	-0.9%	?	14.1%
c1ccc(CN2CCN(c3ncnc4c3[nH]c3ccccc34)CC2)cc1	?	0.3%	15.8µM*	?
Cc1cc(C)c(S(C)(=O)=O)c(NN)n1	2µM*	-0.1%	-22.0%	7.2%
O=C(NC(=S)N1CCOCC1)c1cc2ccccc2o1	1µM*	0.4%	3.16µM*	-15.5%
O=C(c1cc(-c2ccc(Cl)cc2)on1)N1CCOCC1	10µM*	-0.2%	?	18.1%[46.1 µM]
Cc1cccc2cc(/C=N/NC(=O)c3ccccc3O)c(Cl)nc12	10µM*	-0.9%	?	-26.6%
CC(C)C(NS(=O)(=O)c1cccc2nsnc12)C(=O)Nc1nc2ccc(Cl)cc2s1 (stereo not given)	22.4µM*	0.5%	?	-26.9%[46.1 µM]
CCn1c(-c2ccc(N)cc2)nc2ccccc21	4.0%	-0.6%	8.4%	-3.2%[46.1 µM]
Cc1cc(C)nc(N2CCCC(C(=O)NC(C)C)C2)n1 (stereo not given)	-10.8%	-1.7%	0.3%	18.7%
O=C(CSC(=S)N1CCOCC1)Nc1nc(-c2ccccc2)c(-c2ccccc2)o1	11.2µM*	-0.2%	?	-17.8%[46.1 µM]
NC(=S)N/N=C1\CC(n2nnnc2-c2ccccc2)C2COC1O2 (stereo not given)	?	-0.1%	?	11.0%
COc1ccc(-c2n(Cc3ccccc3)c3ccccc3[n+]2Cc2ccccc2)cc1	5.62µM*	0.0%	5.01µM*	10µM*
O=C(O)CC1NCCc2ccccc21 (stereo not given)	2.3%	3.4%	0.0%	-18.8%
COc1ccc(CNC(=S)Nc2ccc(F)c(Cl)c2)cc1OC	11.2µM*	-0.7%	-7.9%	-7.6%
Cc1cc(N)n2ncc(-c3ccccc3)c2n1	9.9%	0.5%	0.9%	-0.3%[46.1 µM]
O=c1c2ccccc2[nH]c(=S)n1CCCN1CCN(c2ccccc2)CC1	7.94µM*	0.0%	10µM*	·
